The values below come from PubChem BioAssay (EPA / NIEHS).

The target of experiment [1] is Glucocorticoid receptor (Homo sapiens) (UniProt P04150). Nature of the experiment: ATG_GR_TRANS: Attagene TRANS-FACTORIAL HepG2 Assay for human Glucocorticoid Receptor (GR) (AID 2282978; active = hit-call score of the fitted dose curve at least 0.9, where 1 is the maximum;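 also: activators score as hits since higher reporter transcript over DMSO is fitted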). Conditions: HepG2 Attagene TRANS GR reporter, mRNA transcription. A digest of the protocol: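 HepG2 cells transiently transfected with multiplexed reporter units in which chimeric NR-GAL4 proteins drive GAL4-UAS reporters; 24 h compound exposure. Reporter mRNA measured by RT-PCR, 6-FAM labelling, HpaI digestion and capillary electrophoresis; gain-of-signal fitted versus DMSO.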
Chain of Glucocorticoid receptor (Homo sapiens) (P04150 whole entry, looked up, the tested form may be a part): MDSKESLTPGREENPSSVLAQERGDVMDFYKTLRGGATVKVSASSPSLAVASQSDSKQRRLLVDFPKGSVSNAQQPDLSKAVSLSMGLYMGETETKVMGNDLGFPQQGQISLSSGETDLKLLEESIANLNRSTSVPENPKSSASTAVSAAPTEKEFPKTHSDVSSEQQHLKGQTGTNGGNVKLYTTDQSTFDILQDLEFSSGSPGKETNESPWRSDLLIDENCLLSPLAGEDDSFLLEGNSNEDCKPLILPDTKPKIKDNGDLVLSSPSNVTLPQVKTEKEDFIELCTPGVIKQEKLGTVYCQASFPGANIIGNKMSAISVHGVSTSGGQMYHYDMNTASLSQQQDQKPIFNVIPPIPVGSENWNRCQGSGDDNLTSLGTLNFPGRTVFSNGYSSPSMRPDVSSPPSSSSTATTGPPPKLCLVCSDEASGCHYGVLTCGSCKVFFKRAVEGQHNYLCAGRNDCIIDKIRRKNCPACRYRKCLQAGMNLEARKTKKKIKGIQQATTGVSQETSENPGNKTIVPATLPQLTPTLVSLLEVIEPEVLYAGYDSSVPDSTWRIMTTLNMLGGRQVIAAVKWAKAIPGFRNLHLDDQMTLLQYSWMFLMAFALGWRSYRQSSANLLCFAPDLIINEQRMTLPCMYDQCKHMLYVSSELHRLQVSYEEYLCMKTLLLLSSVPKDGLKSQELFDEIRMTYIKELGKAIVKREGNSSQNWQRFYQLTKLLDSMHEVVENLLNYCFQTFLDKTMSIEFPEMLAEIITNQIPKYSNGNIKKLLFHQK

Experiment [2] is described as follows: ATG_M_06_TRANS: Attagene TRANS-FACTORIAL HepG2 Assay for M06 Transcription Factor (Internal Marker) (AID 2282983; active = hit-call score of the fitted dose curve at least 0.9, where 1 is the maximum). The note with it: HepG2 Attagene TRANS M06 internal marker reporter. The method, boiled down: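 Measured by capillary electrophoresis of fluorescently labelled RT-PCR products, this endpoint reflects reporter mRNA in HepG2 cells harbouring exogenous NR-GAL4 reporter constructs after 24 h exposure, with DMSO as baseline.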

The nature of experiment [3]: ATG_M_32_TRANS: Attagene TRANS-FACTORIAL HepG2 Assay for M32 Transcription Factor (Internal Marker) (AID 2282984; active = hit-call score of the fitted dose curve at least 0.9, where 1 is the maximum;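 also: transcript level of a background control reporter unit measured by RT-PCR and capillary electrophoresis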). The note with it: HepG2 Attagene TRANS M32 internal marker reporter. The method, boiled down: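 Capillary electrophoresis of 6-FAM-labelled reporter fragments gives the signal; data fitted for gain over DMSO negative control. Source: HepG2 cells bearing transient multiple reporter transcription units, 24 h exposure.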

In experiment [4] the target is Nuclear receptor subfamily 4 group A member 2 (Homo sapiens) (UniProt P43354). The experiment is described as follows: ATG_NURR1_TRANS: Attagene TRANS-FACTORIAL HepG2 Assay for human Nuclear Receptor Related Protein 1 (NURR1) (AID 2282985; active = hit-call score of the fitted dose curve at least 0.9, where 1 is the maximum). Conditions: HepG2 Attagene TRANS reporter, mRNA readout. A digest of the protocol: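 HepG2 / transient MRTU transfection / 24 h compound exposure / RT-PCR + CE fluorescence of reporter mRNA / gain-of-signal vs DMSO.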
Chain of Nuclear receptor subfamily 4 group A member 2 (Homo sapiens) (P43354 whole entry, looked up): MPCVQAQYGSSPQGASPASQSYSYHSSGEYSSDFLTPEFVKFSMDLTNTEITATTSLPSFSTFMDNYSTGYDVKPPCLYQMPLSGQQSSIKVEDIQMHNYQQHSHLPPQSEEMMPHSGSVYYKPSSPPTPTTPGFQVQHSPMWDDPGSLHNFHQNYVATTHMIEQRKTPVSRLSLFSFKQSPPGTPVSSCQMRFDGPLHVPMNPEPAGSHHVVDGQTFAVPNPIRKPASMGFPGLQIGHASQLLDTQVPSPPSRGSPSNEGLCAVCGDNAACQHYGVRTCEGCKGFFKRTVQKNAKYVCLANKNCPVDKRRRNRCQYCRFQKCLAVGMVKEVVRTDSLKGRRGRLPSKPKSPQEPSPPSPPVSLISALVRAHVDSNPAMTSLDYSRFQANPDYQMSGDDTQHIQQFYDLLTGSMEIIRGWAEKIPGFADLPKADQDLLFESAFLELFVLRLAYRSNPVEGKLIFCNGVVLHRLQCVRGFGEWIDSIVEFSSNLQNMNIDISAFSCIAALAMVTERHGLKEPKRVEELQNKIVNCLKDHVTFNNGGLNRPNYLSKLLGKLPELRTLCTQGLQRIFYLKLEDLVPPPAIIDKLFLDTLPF

In experiment [5] the target is Nuclear respiratory factor 1 (Homo sapiens) (UniProt Q16656). The experiment is described as follows: ATG_NRF1_CIS: Attagene CIS-FACTORIAL HepG2 Assay for human Nuclear Respiratory Factor 1 (NRF1) Orphan Gene (AID 2282987). The note with it: HepG2 NRF1 cis-element reporter, Attagene multiplex; actives raise or lower the signal. The method, boiled down:
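HepG2 cells transiently transfected with multiple reporter transcription units under cis-regulatory promoter control, so endogenous transcription-factor activity is read. After 24 h compound exposure, reporter mRNA quantified by RT-PCR, fluorescent labelling, HpaI digestion and capillary electrophoresis; bidirectional fitting versus DMSO.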

The nature of experiment [6]: ATG_NFI_CIS: Attagene CIS-FACTORIAL HepG2 Assay for human Nuclear Factor I (NFI) (AID 2282989). The note with it: HepG2 cis-regulatory reporter, NFI response element transcription; actives raise or lower the signal. A digest of the protocol: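 After transient transfection of HepG2 with cis-promoter reporter constructs and 24 h dosing, RNA is reverse-transcribed, amplified, 6-FAM end-labelled and HpaI-digested before capillary analysis. Bidirectional curve fitting against DMSO.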

Experiment [7] addresses Myc proto-oncogene protein (Homo sapiens) (UniProt P01106). Nature of the experiment: ATG_Myc_CIS: Attagene CIS-FACTORIAL HepG2 Assay for human Myelocytomatosis (Myc) Proto-Oncogene Transcription Factor (AID 2282990). The note with it: HepG2, Attagene cis-reporter transcription factor activity; actives raise or lower the signal. The method, boiled down:
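Transiently transfected HepG2 cells bearing cis-promoter reporter units for endogenous transcription factors; 24 h exposure. Reporter mRNA measured by RT-PCR, 6-FAM primer extension, HpaI cut and capillary electrophoresis; bidirectional fit relative to DMSO.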

A short description of experiment [8]: ATG_NF_kB_CIS: Attagene CIS-FACTORIAL HepG2 Assay for human Nuclear Factor Kappa B (NF-kB) (AID 2282991). Conditions: HepG2 Attagene cis-factorial NF-kB reporter mRNA; actives raise or lower the signal. A digest of the protocol:
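HepG2 cells transiently transfected with multiplexed cis-element reporter units measuring endogenous transcription factor activity; reporter mRNA read 24 h after dosing by RT-PCR, fluorescent labelling, HpaI digestion and capillary electrophoresis. Bidirectional fit against DMSO baseline.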

A short description of experiment [9]: ATG_NRF2_ARE_CIS: Attagene CIS-FACTORIAL HepG2 Assay for human Nuclear Factor Erythroid 2 Related Factor 2 (NFR2) response to Antioxidant Response Elements (ARE) (AID 2282992). The note with it: HepG2 Attagene ARE/NRF2 reporter, transcription factor activity; actives raise or lower the signal. A digest of the protocol: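 Transient MRTU transfection of HepG2; 24 h compound exposure; TriZol RNA, RT with oligo(dT), PCR, 6-FAM primer extension, HpaI cut, CE. Bidirectional fit vs DMSO.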

Experiment [10] is described as follows: ATG_Oct_MLP_CIS: Attagene CIS-FACTORIAL HepG2 Assay for human Octamer-Binding Transcription Factor (Oct) (AID 2282993). The note with it: HepG2 Attagene cis-factorial Oct reporter, mRNA; actives raise or lower the signal. The method, boiled down:
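Cells of the HepG2 line express promoter-controlled reporter sequences whose mRNA levels, after 24 h treatment, are measured by RT-PCR and capillary electrophoresis. Increases and decreases are scored relative to DMSO.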

Experiment [11] concerns the target Cellular tumor antigen p53 (Homo sapiens) (UniProt P04637). The experiment is described as follows: ATG_p53_CIS: Attagene CIS-FACTORIAL HepG2 Assay for human p53 Transcription Factor (AID 2282994). Conditions: HepG2 p53 cis-element reporter, Attagene mRNA; actives raise or lower the signal. The method, boiled down:
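HepG2, transient MRTU transfection (cis promoter elements, endogenous TFs); 24 h dosing; RNA isolation, RT-PCR, 6-FAM primer extension, HpaI digest, CE fluorescence; bidirectional fit vs DMSO.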

A short description of experiment [12]: BSK_3C_TissueFactor: BioMAP Diversity Plus: 3C Assay for Tissue Factor Biomarker Activity (AID 2282997). The note with it: BioMAP 3C HUVEC, tissue factor biomarker readout; actives raise or lower the signal. A digest of the protocol: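 Values derive from bidirectional curve fitting against DMSO of Tissue Factor ELISA signals, taken 24 h after dosing primary human umbilical vein endothelial cells.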

The nature of experiment [13]: BSK_3C_uPAR: BioMAP Diversity Plus: 3C Assay for Urokinase-type plasminogen activator receptor (uPAR) Biomarker Activity (AID 2282998). The note with it: BioMAP 3C HUVEC, uPAR biomarker ELISA; actives raise or lower the signal. A digest of the protocol:
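Endothelial primary cells of human umbilical vein origin received test chemical; 24 h later uPAR was assayed by ELISA. Fitting was bidirectional, DMSO as negative control.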
(In general: ELISA stands for enzyme-linked immunosorbent assay.)

Experiment [14] in a line: BSK_3C_VCAM1: BioMAP Diversity Plus: 3C Assay for Vascular cell adhesion molecule 1 (VCAM1) Biomarker Activity (AID 2282999). Conditions: BioMAP 3C HUVEC, VCAM1 ELISA, cytokine-stimulated; actives raise or lower the signal. The method, boiled down: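 Human umbilical vein endothelial cells (3C system), biomarker read by ELISA 24 h after dosing; bidirectional fit against DMSO baseline. Cytotoxicity tracked by SRB total-protein staining in parallel cultures at biomarker time.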

Experiment [15] addresses Hepatocyte nuclear factor 4-alpha (Homo sapiens) (UniProt P41235). Nature of the experiment: ATG_HNF4a_TRANS: Attagene TRANS-FACTORIAL HepG2 Assay for human Hepatocyte Nuclear Factor 4 alpha (HNF4a) (AID 2282982; active = hit-call score of the fitted dose curve at least 0.9, where 1 is the maximum). The note with it: HepG2 HNF4a transactivation reporter, mRNA readout. The method, boiled down: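 Gain-of-signal mRNA induction, relative to DMSO vehicle, was read after 24 h compound treatment of HepG2 cells bearing transfected GAL4-UAS reporters. Detection used RT-PCR, 6-FAM primer extension and capillary electrophoresis.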

The target of experiment [16] is Bile acid receptor (Homo sapiens) (UniProt Q96RI1). Nature of the experiment: ATG_FXR_TRANS: Attagene TRANS-FACTORIAL HepG2 Assay for Farnesoid X Receptor (FXR) (AID 2282979; active = hit-call score of the fitted dose curve at least 0.9, where 1 is the maximum;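 also: hits raise reporter mRNA above DMSO so AC50 marks FXR activation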). Conditions: HepG2 Attagene TRANS FXR-GAL4 reporter transcription. The method, boiled down: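 Chimeric FXR-GAL4 activity in transiently transfected human HepG2 liver cells is scored as induction of reporter mRNA after 24 h of dosing. Detection uses RT-PCR with fluorescent labelling and capillary electrophoresis, with DMSO serving as baseline.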
Chain of Bile acid receptor (Homo sapiens) (Q96RI1 whole entry, looked up, the tested form may be a part): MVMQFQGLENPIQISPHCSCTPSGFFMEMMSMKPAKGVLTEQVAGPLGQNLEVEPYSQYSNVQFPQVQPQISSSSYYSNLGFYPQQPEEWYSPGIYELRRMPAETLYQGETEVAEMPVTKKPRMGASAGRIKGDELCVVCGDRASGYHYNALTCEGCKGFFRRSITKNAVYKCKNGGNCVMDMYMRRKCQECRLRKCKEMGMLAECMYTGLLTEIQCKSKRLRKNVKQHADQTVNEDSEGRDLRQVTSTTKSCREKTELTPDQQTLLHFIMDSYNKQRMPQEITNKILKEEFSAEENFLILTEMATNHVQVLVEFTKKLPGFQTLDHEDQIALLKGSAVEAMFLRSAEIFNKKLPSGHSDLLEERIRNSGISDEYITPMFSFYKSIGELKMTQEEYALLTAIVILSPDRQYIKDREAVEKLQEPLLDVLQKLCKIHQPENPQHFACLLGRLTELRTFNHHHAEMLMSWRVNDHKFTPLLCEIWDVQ

For experiment [17], the target named is Transcriptional activator Myb (Homo sapiens) (UniProt P10242). Nature of the experiment: ATG_Myb_CIS: Attagene CIS-FACTORIAL HepG2 Assay for human Myeloblastosis (Myb) Proto-Oncogene Transcription Factor (AID 2282986). The note with it: HepG2 Attagene CIS-FACTORIAL Myb reporter transcription; actives raise or lower the signal. The method, boiled down:
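HepG2 cells were transiently transfected with cis-regulated multiple reporter transcription units reflecting endogenous Myb activity, then exposed to compound for 24 hours. Reporter mRNA was measured by RT-PCR with capillary electrophoresis; bidirectional fitting versus DMSO baseline.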

In experiment [18] the target is Oxysterols receptor LXR-beta (Homo sapiens) (UniProt P55055). Nature of the experiment: ATG_LXRb_TRANS: Attagene TRANS-FACTORIAL HepG2 Assay for human Liver X Receptor beta (LXRb) (AID 2282981; active = hit-call score of the fitted dose curve at least 0.9, where 1 is the maximum). The note with it: HepG2 Attagene TRANS GAL4-LXRb reporter, mRNA. The method, boiled down:
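Gain-of-signal mRNA reporter endpoint, DMSO as negative control. Transiently transfected HepG2 cells carrying the NR-Gal4 chimera and GAL4-UAS reporter units were treated 24 h; transcripts quantified by RT-PCR and capillary electrophoresis fluorescence.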

Experiment [19] deals with Oxysterols receptor LXR-alpha (Homo sapiens) (UniProt Q13133). The experiment is described as follows: ATG_LXRa_TRANS: Attagene TRANS-FACTORIAL HepG2 Assay for human Liver X Receptor alpha (LXRa) (AID 2282980; active = hit-call score of the fitted dose curve at least 0.9, where 1 is the maximum). Conditions: HepG2 Attagene TRANS reporter, LXRa transactivation. The method, boiled down: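 Transient HepG2 transfectants, 24 h dosing, RT-PCR/CE mRNA reporter quantitation; gain-of-signal vs DMSO.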

“And” between values parts separate entries of the source, which are not always exact repeats. Equal values may be shown once. Results filed as inconclusive are left out. The source made the active and inactive calls. The calls were made as follows, unless noted: active = hit-call score of the fitted dose curve at least 0.9, where 1 is the maximum; inactive = score below 0.9.

Chain of Cellular tumor antigen p53 (Homo sapiens) (P04637 whole entry, looked up): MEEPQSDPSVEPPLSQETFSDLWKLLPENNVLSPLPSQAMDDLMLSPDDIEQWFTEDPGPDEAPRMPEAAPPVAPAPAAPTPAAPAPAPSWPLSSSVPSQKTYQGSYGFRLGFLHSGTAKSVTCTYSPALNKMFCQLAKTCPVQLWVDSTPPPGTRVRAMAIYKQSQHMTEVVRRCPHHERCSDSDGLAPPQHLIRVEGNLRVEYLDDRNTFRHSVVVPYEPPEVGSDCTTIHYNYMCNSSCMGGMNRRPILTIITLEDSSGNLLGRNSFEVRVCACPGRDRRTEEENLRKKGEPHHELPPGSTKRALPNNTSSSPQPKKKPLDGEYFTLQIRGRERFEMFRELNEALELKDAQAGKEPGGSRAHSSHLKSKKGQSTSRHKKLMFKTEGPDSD
Chain of Nuclear respiratory factor 1 (Homo sapiens) (Q16656 whole entry, looked up): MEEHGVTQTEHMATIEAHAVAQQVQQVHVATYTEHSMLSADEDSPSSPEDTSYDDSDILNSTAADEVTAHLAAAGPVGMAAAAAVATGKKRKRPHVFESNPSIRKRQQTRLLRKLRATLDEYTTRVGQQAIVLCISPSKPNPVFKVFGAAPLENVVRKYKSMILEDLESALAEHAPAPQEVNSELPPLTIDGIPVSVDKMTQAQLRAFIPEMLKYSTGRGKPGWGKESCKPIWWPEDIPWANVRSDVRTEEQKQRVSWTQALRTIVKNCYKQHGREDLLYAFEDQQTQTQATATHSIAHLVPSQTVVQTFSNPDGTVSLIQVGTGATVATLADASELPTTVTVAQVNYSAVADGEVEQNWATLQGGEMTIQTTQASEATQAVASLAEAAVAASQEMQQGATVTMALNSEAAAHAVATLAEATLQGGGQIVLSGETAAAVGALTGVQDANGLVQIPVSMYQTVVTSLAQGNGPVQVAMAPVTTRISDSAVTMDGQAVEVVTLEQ
Chain of Myc proto-oncogene protein (Homo sapiens) (P01106 whole entry, looked up): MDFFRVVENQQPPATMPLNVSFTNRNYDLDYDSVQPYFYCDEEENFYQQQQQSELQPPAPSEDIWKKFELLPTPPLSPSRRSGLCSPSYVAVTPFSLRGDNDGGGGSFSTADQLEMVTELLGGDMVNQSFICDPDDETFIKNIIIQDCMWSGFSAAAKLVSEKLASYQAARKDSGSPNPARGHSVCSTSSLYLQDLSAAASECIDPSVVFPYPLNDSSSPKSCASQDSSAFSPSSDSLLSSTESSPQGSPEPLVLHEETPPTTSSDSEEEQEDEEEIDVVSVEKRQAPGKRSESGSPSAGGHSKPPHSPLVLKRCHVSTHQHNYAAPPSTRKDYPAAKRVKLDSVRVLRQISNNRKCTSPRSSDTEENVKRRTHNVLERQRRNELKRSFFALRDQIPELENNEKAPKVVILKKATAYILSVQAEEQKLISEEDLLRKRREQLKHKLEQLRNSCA
Chain of Oxysterols receptor LXR-beta (Homo sapiens) (P55055 whole entry, looked up, the tested form may be a part): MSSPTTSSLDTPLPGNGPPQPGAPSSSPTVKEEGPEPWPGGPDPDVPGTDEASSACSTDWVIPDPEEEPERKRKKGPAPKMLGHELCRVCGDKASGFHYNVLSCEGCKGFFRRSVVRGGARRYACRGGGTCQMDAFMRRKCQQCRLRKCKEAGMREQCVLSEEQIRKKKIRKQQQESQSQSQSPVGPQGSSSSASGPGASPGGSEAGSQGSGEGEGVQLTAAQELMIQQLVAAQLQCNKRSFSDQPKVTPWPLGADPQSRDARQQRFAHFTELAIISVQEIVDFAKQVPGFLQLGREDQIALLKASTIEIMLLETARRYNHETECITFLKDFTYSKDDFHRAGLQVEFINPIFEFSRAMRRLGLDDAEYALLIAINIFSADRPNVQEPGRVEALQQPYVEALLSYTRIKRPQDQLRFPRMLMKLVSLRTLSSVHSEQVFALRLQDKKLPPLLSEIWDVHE
Chain of Transcriptional activator Myb (Homo sapiens) (P10242 whole entry, looked up): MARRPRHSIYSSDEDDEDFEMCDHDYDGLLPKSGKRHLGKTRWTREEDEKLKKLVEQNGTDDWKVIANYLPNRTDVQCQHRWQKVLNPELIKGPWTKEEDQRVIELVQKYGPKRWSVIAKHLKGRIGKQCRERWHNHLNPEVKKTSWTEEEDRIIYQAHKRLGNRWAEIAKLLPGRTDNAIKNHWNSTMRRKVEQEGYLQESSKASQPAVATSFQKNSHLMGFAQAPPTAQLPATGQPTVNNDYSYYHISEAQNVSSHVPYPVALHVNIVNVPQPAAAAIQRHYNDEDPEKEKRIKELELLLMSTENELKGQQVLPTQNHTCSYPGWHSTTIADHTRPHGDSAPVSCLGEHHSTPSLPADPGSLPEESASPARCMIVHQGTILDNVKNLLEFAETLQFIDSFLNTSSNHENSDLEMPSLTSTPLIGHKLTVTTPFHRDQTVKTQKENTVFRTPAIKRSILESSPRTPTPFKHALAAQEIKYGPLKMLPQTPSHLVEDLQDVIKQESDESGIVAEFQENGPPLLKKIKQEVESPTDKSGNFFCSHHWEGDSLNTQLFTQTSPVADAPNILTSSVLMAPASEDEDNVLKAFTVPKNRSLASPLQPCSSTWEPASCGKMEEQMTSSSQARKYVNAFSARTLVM
Chain of Hepatocyte nuclear factor 4-alpha (Homo sapiens) (P41235 whole entry, looked up, the tested form may be a part): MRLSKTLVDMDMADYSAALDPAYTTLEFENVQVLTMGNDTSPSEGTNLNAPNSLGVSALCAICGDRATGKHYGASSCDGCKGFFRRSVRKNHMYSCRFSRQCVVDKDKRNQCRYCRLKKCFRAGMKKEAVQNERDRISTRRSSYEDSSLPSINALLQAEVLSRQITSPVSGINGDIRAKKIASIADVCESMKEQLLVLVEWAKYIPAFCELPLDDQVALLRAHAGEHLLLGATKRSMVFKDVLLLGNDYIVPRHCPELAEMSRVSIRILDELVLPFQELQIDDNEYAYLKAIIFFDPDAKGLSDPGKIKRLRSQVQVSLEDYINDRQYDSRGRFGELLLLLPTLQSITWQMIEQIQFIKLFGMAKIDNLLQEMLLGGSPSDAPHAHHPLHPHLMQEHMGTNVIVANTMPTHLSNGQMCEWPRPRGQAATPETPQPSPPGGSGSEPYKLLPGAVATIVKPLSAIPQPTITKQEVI

For the compound `CCCCOCCOCCO`, the call in experiment [1], in experiment [2], in experiment [3], in experiment [4], in experiment [5] and in experiment [6] was inactive. Besides, the call in experiment [7], in [8], in experiment [9], in experiment [10], in [11] and in experiment [12] was inactive. In addition, the outcome in [13] and in experiment [14] was inactive.

Take `CC1(C)[C@H](C=C(Cl)Cl)[C@H]1C(=O)OCc1cccc(Oc2ccccc2)c1`: the compound was called inactive in experiment [1], in [15], in experiment [2], in [4], in experiment [5] and in [6]. For the same compound, the compound was called inactive in experiment [7], in experiment [9], in experiment [10], in [11], in experiment [12] and in experiment [13]. In addition, in experiment [14], the result was inactive.

For `CC(=O)C1=C(C)[C@@H]2C[C@@]3(C1)[C@H](C)CC[C@H]3C2(C)C`, the compound was called inactive in experiment [16], in experiment [3], in experiment [4], in experiment [17], in experiment [5] and in [7]. In addition, the AC50 (commonly the midpoint of the concentration-response curve, whichever way the signal moves) is 137000 nM (active) in experiment [6], 70100 nM (active) in [9] and 100000 nM (active) in experiment [11].

On to `[Cl][Dy]([Cl])[Cl]`, for which the call in experiment [16], in experiment [18], in experiment [15], in experiment [17], in experiment [5] and in [6] was inactive. Further, the outcome in [7], in experiment [8] and in [9] was inactive.

On to `c1ccc(OCCOc2ccccc2)cc1`, for which the call in experiment [1], in experiment [3], in experiment [17], in experiment [5], in experiment [6] and in experiment [7] was inactive. The compound was called inactive in [8], in [9], in experiment [10], in experiment [11], in [13] and in [14]. Moreover, in experiment [12], the half-maximal activity concentration (AC50) was 1.24 µM (active) and 1.4 µM (active).

With `CC(=O)C1C(=O)C=C(C)OC1=O` (configuration not stated), the outcome in experiment [16], in experiment [2], in [4], in experiment [17], in experiment [5] and in experiment [6] was inactive. Moreover, the call in experiment [7], in experiment [9], in experiment [10] and in experiment [11] was inactive.

With `NC(=O)c1c(Cl)cccc1Cl`, the call in experiment [16], in experiment [15], in experiment [2], in experiment [5], in [7] and in experiment [8] was inactive. Also, the result in experiment [9], in experiment [10], in [13] and in experiment [14] was inactive. Also, the AC50 in experiment [12] is 67.1 nM (active).

Turning to `CC(CO)(CO)[N+](=O)[O-]`, the outcome in [16], in [19], in experiment [3], in experiment [17], in experiment [5] and in experiment [7] was inactive. Besides, the compound was classed as inactive in experiment [10].

As for `CC(O)COCC(C)O` (configuration not stated), the call in experiment [16], in experiment [18], in experiment [3], in experiment [17], in [5] and in experiment [6] was inactive. For the same compound, the compound was classed as inactive in [8], in experiment [9], in [10] and in experiment [11].

With `c1ccc2c(c1)-c1ccc3ccc4cccc5cc-2c1c3c45`, the call in [16], in experiment [18], in experiment [15], in experiment [2], in [3] and in experiment [4] was inactive. The outcome in experiment [17], in experiment [5], in experiment [7], in [8], in experiment [10] and in experiment [11] was inactive. Also, the result in [14] was inactive. Moreover, the AC50 is 205 nM (active) in [9], 35.2 nM (active) in [12] and 667 nM (active) in [13].
